According to PubChem BioAssay AID1159580 (chemical genetic matrix, 2015):
About 2,000 (36%) of roughly 5,500 compounds were called active. Not shown: some 18% with an inconclusive outcome. Rule as the data show it: active = normalized growth mostly below about 0.91 (no sharp cut-off); inconclusive = no clear call, values can overlap the other calls; inactive = mostly above about 0.92. The list shows a part of the results.

Assay: chemical genetic growth profiling, strain panel (AID 1159580);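 also: tested at 20 µM; growth read once vehicle control cultures reached saturation at 30 °C; 1 = growth at the plate median or of vehicle wells; lower values mean less growth of the strain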
Details: growth OD

Measured: normalized growth

COc1ccc2c(c1OC)C(=O)O[C@H]2[C@H]1c2cc3c(cc2CCN1C)OCO3
inactive: S. cerevisiae deletion strains, locus YJR075W, strain HOC1, hits give low values 1 | S. cerevisiae deletion strains, locus YKL009W, strain mrt4, hits give low values 1.03 | S. cerevisiae deletion strains, locus YKL068W, hits give low values 1 | S. cerevisiae deletion strains, locus YKL085W, strain MDH1 (second series), hits give low values 1 | S. cerevisiae deletion strains, locus YKL085W, strain MDH1, hits give low values 1 | S. cerevisiae deletion strains, locus YKL160W, strain elf1, hits give low values 0.994 | S. cerevisiae deletion strains, locus YKL190W, strain CNB1, hits give low values 1 | S. cerevisiae deletion strains, locus YKR001C, strain vps1, hits give low values 1.03 | S. cerevisiae deletion strains, locus YKR026C, strain gcn3, hits give low values 1.01 | S. cerevisiae deletion strains, locus YKR091W, strain srl3, hits give low values 0.99 | S. cerevisiae deletion strains, locus YLL001W, strain dnm1, hits give low values 0.998 | S. cerevisiae deletion strains, locus YLL026W, hits give low values 1 | S. cerevisiae deletion strains, locus YLL041C, strain sdh2, hits give low values 1 | S. cerevisiae deletion strains, locus YLR027C, strain aat2, hits give low values 1 | S. cerevisiae deletion strains, locus YLR039C, strain RIC1, hits give low values 1.04 | S. cerevisiae deletion strains, locus YLR058C, strain SHM2, hits give low values 1 | S. cerevisiae deletion strains, locus YLR102C, strain apc9, hits give low values 1.01 | S. cerevisiae deletion strains, locus YLR113W, strain HOG1, hits give low values 1.05 | S. cerevisiae deletion strains, locus YLR221C, strain rsa3, hits give low values 0.998 | S. cerevisiae deletion strains, locus YLR258W, strain gsy2, hits give low values 1.01 | S. cerevisiae deletion strains, locus YLR262C, strain YPT6 (second series), hits give low values 1.01 | S. cerevisiae deletion strains, locus YLR262C, strain YPT6, hits give low values 1.03 | S. cerevisiae deletion strains, locus YLR268W, strain sec22, hits give low values 1.01 | S. cerevisiae deletion strains, locus YLR320W, strain mms22, hits give low values 1 | S. cerevisiae deletion strains, locus YLR330W, strain CHS5, hits give low values 1.01 | S. cerevisiae deletion strains, locus YLR342W, strain FKS1 (second series), hits give low values 0.981 | S. cerevisiae deletion strains, locus YLR342W, strain FKS1, hits give low values 0.996 | S. cerevisiae deletion strains, locus YLR357W, strain rsc2, hits give low values 1.03 | S. cerevisiae deletion strains, locus YLR370C, strain arc18, hits give low values 0.994 | S. cerevisiae deletion strains, locus YLR371W, strain rom2, hits give low values 1.02 | S. cerevisiae deletion strains, locus YLR384C, strain iki3, hits give low values 1 | S. cerevisiae deletion strains, locus YLR418C, strain cdc73, hits give low values 1.03 | S. cerevisiae deletion strains, locus YML016C, strain PPZ1, hits give low values 1 | S. cerevisiae deletion strains, locus YML032C, strain rad52, hits give low values 1.01 | S. cerevisiae deletion strains, locus YML120C, strain ndi1, hits give low values 0.987 | S. cerevisiae deletion strains, locus YML124C, strain tub3, hits give low values 1.01 | S. cerevisiae deletion strains, locus YMR058W, strain fet3, hits give low values 1 | S. cerevisiae deletion strains, locus YMR078C, strain ctf18, hits give low values 1 | S. cerevisiae deletion strains, locus YMR125W, strain sto1, hits give low values 0.991 | S. cerevisiae deletion strains, locus YMR129W, hits give low values 0.998 | S. cerevisiae deletion strains, locus YMR205C, strain PFK2, hits give low values 1 | S. cerevisiae deletion strains, locus YMR223W, strain ubp8, hits give low values 1 | S. cerevisiae deletion strains, locus YMR231W, strain pep5, hits give low values 0.999 | S. cerevisiae deletion strains, locus YMR263W, strain SAP30, hits give low values 1 | S. cerevisiae deletion strains, locus YMR307W, strain GAS1, hits give low values 1.05 | S. cerevisiae deletion strains, locus YNL067W, strain RPL9B, hits give low values 0.979 | S. cerevisiae deletion strains, locus YNL071W, strain lat1, hits give low values 0.994 | S. cerevisiae deletion strains, locus YNL128W, strain TEP1, hits give low values 0.984 | S. cerevisiae deletion strains, locus YNL153C, strain GIM3, hits give low values 1 | S. cerevisiae deletion strains, locus YNL183C, strain NPR1, hits give low values 0.979 | S. cerevisiae deletion strains, locus YNL209W, strain ssb2, hits give low values 1 | S. cerevisiae deletion strains, locus YNL233W, strain BNI4, hits give low values 1.01 | S. cerevisiae deletion strains, locus YNL248C, strain rpa49, hits give low values 0.988 | S. cerevisiae deletion strains, locus YNL250W, strain rad50, hits give low values 1 | S. cerevisiae deletion strains, locus YNL271C, strain bni1, hits give low values 1 | S. cerevisiae deletion strains, locus YNL298W, strain CLA4, hits give low values 1.01 | S. cerevisiae deletion strains, locus YNL307C, strain MCK1, hits give low values 1.01 | S. cerevisiae deletion strains, locus YNL322C, strain KRE1 (second series), hits give low values 1.01 | S. cerevisiae deletion strains, locus YNL322C, strain KRE1, hits give low values 1 | S. cerevisiae deletion strains, locus YNR049C, strain mso1, hits give low values 0.995 | S. cerevisiae deletion strains, locus YNR052C, strain pop2, hits give low values 0.999 | S. cerevisiae deletion strains, locus YOL006C, strain TOP1, hits give low values 1.03 | S. cerevisiae deletion strains, locus YOL012C, strain htz1 0.872 | S. cerevisiae deletion strains, locus YOL147C, strain pex11, hits give low values 1.01 | S. cerevisiae deletion strains, locus YOR001W, strain rrp6, hits give low values 0.995 | S. cerevisiae deletion strains, locus YOR061W, strain CKA2, hits give low values 1 | S. cerevisiae deletion strains, locus YOR069W, strain VPS5, hits give low values 0.997 | S. cerevisiae deletion strains, locus YOR070C, strain gyp1, hits give low values 0.995 | S. cerevisiae deletion strains, locus YOR080W, strain dia2, hits give low values 1 | S. cerevisiae deletion strains, locus YOR083W, strain WHI5, hits give low values 0.988 | S. cerevisiae deletion strains, locus YOR106W, strain vam3, hits give low values 1.02 | S. cerevisiae deletion strains, locus YOR136W, strain idh2, hits give low values 1 | S. cerevisiae deletion strains, locus YOR144C, strain elg1, hits give low values 1.01 | S. cerevisiae deletion strains, locus YOR184W, strain ser1, hits give low values 0.999 | S. cerevisiae deletion strains, locus YOR231W, strain MKK1, hits give low values 1.06 | S. cerevisiae deletion strains, locus YOR265W, strain rbl2, hits give low values 1 | S. cerevisiae deletion strains, locus YOR270C, strain vph1, hits give low values 0.998 | S. cerevisiae deletion strains, locus YOR290C, strain snf2, hits give low values 0.975 | S. cerevisiae deletion strains, locus YOR316C, strain cot1, hits give low values 1 | S. cerevisiae deletion strains, locus YPL051W, strain arl3, hits give low values 0.982 | S. cerevisiae deletion strains, locus YPL055C, strain LGE1, hits give low values 0.986 | S. cerevisiae deletion strains, locus YPL078C, strain atp4, hits give low values 0.996 | S. cerevisiae deletion strains, locus YPL106C, strain sse1, hits give low values 0.982 | S. cerevisiae deletion strains, locus YPL240C, strain hsp82, hits give low values 1 | S. cerevisiae deletion strains, locus YPL241C, strain CIN2, hits give low values 0.997 | S. cerevisiae deletion strains, locus YPL256C, strain CLN2, hits give low values 1.03 | S. cerevisiae deletion strains, locus YPR119W, strain clb2, hits give low values 1.01 | S. cerevisiae deletion strains, locus YPR141C, strain kar3, hits give low values 1.01 | S. cerevisiae deletion strains, locus YPR163C, strain tif3, hits give low values 1.02 | S. cerevisiae deletion strains, locus YPR167C, strain met16, hits give low values 1.01 | S. cerevisiae deletion strains, strain wtn01, hits give low values 1.01 | S. cerevisiae strains, strain wild type, hits give low values 0.982
